# High-throughput results: PubChem, National Center for Advancing Translational Sciences (NCATS)
# An excerpt weighted towards active compounds, which were near 21% of everything screened.
# Pf growth 96h: inhibits malaria parasite growth, 96 h | hit rate 6.9% among 320,000 | P. falciparum luciferase reporter growth, 96 h | Potency, µM (titrated, usually from 28.7 µM), for inactives: at the top dose activity change, negative = inhibition, most hits filed as inhibitors; note: potency is the fitted concentration of half-maximal effect; % is set by controls: 0 for no effect and ±100 for the full control effect
#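 Delayed-death screen, second-generation endpoint: infected erythrocytes, 2% hematocrit, 0.05% parasitemia final; 96 hours at 37 C, 5% CO2; luciferase detection reagent; luminescence decrease equals reduced growth.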
# Pf growth 48h: inhibits P. falciparum growth in the first generation, 48 h; Potency, µM (titrated, usually from 28.7 µM), without a hit: top-dose activity change, negative = inhibition, hits mostly inhibitors; P. falciparum luciferase growth in erythrocytes, 48 h; hit rate 5.9% among 310,000; note: potency is the fitted concentration of half-maximal effect; % is set by controls: 0 for no effect and ±100 for the full control effect
#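 Here the parasites carry a stable luciferase gene and grow inside erythrocytes in Albumax-based RPMI medium with compound for one erythrocytic cycle. Activity is scored as loss of luminescent signal.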
# AMA1-RON2 inh: disrupts binding of P. falciparum AMA1 to RON2; Potency, µM (doses to about 58.2 µM), without a hit: at the highest dose activity change, negative = inhibition, hits mostly inhibitors; AlphaScreen AMA1-biotinylated RON2 peptide binding; hit rate 0.2% among 360,000;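 note: potency is the fitted concentration of half-maximal effect; 0% = vehicle wells and -100% = peptide control; nearly all actives have a fitted effect of over 45% in size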
#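 AMA1 (3D7) with his tag at 25 nM final met compounds first, then biotinylated RON2 peptide at 25 nM; detection used donor plus acceptor beads, 10 µg/mL apiece, read by AlphaScreen after 30 min at room temperature.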
# Cycloheximide cs: counter-screen hit for Shiga toxin inhibitors, cycloheximide; max response, %; cell reporter, cycloheximide protein synthesis inhibition counterscreen; hit rate 12% among 300,000; in the data active = max response mostly above about 13%, no sharp cut-off; inactive = mostly below about 14%; note: read at 38.3 µM for the half of the compounds with a filed dose; 0% is about no effect
# Shiga inhibitor: blocks Shiga toxin action in Vero cells; Vero cells, Shiga toxin protein synthesis inhibition reporter; inhibition, % at 38.7 µM; hit rate 9.2% among 290,000; AID 2315; in the data active = inhibition mostly above about 28%, no sharp cut-off; inactive = mostly below about 43%; note: 0% is about no effect
# HCV inh: blocks hepatitis C virus. Huh7.5.1 HCVcc-Cre infection, luciferase reporter, 44 h. hit rate 3.4% among 340,000. Potency, µM (highest dose often 41.8 µM), for inactives: at the top dose activity change, negative = inhibition, most hits filed as inhibitors; note: potency is the fitted concentration of half-maximal effect; % is set by controls: 0 for no effect and ±100 for the full control effect
#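 Cells seeded at 1,000/well and cultured 4 h, then compounds added followed by HCVcc-Cre virus (~0.5 moi). After 44 h further culture, luciferase substrate was added, plates held 15 min at room temperature, and luminescence read for 15 sec.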
# Starred values were filed as active, the others as inactive; i = inactive; u = inconclusive; x = not tested or not shown. Unless noted, calls come from the whole dose curve; as a rule, active = well fitted curve in the direction sought with a large enough effect; inconclusive = small, poorly fitted or top-dose-only effect, or another doubt; inactive = no such curve, though single readings can be large; an effect the other way counts as inactive or inconclusive.
SMILES,Pf growth 96h,Pf growth 48h,AMA1-RON2 inh,Cycloheximide cs,Shiga inhibitor,HCV inh
CNNC(=S)NC1CC2CC1C1C=CCC21 (configuration not stated),u,107%,70%,9,10,17%
Cc1ccc(C(=O)N2CCN(c3cc(=O)[nH]nc3-c3ccccc3)CC2)cc1,12µM*,u,21%,1,13,0%
CCOC(=O)CCCc1ccc(/C(C)=N/NC(N)=S)cc1,u,u,36%,15*,25,u
C/C(=N\NC(=O)c1ccc(O)cc1)c1ccc2c(c1)Nc1ccccc1S2,u,u,-30%,12,12,10µM*
Cn1ccsc1=NC(=O)c1ccc(S(C)(=O)=O)c([N+](=O)[O-])c1,15%,42%,7%,43*,36*,10µM*
COc1ccc(OC)c(NC(=O)CCOc2cccc(C)c2)c1,1%,-8%,-16%,1,-7,11µM*
FC(F)(F)c1cc(C(F)(F)F)c2ccc(N/N=C/c3cccc(Cl)c3)nc2n1,5%,-12%,x,2,-19,x
N#Cc1ccccc1NC(=O)COC(=O)c1ccc(F)cc1F,51%,29%,-8%,-1,-10,8%
C/C(N)=C(/C#N)C(=O)COC(=O)Cc1coc2cc(C)ccc12,9%,10%,12%,15,2,21%
CCCn1c(NCc2cccc(OC)c2OC)nc2ccccc21,3%,u,-9%,25,49,u
CC1CCCCC1NC(=O)c1ccc(CSc2nc3ccncc3[nH]2)cc1 (configuration not stated),5.2µM*,u,-3%,-1,-13,u
O=C(C[n+]1ccc(C(=O)N/N=C/c2ccc(OCc3ccccc3)cc2)cc1)c1ccccc1,u,x,0%,54*,62*,6%
CC(C)(C)c1ccc(C(=O)NCCCNC(=O)c2ccco2)cc1,-1%,u,-12%,-2,4,4%
Cc1ccc(-n2ncc3c2CCCC3NC(=O)c2csnn2)cc1C (configuration not stated),u,u,16%,19*,60*,-8%
Cc1ccc(NC(=O)CCn2c(=O)[nH]c3ccsc3c2=O)cc1F,23%,u,-4%,4,-5,-1%
Cc1cccc(C(=O)Nc2cccc(S(=O)(=O)NCc3ccco3)c2)c1,-10%,-28%,-9%,x,x,-27%
C[C@@H]1CN([C@@H](C)CO)C(=O)CCCn2nncc2CO[C@H]1CN(C)Cc1ccc(Cl)c(Cl)c1,x,x,-4%,x,x,x
c1ccc2c(c1)CCc1ccccc1C2=C1CCNCC1,x,x,-14%,x,x,-23%
CC(C)C(NC(=O)c1c(F)cccc1F)C(=O)N1CCN(c2ncccn2)CC1 (configuration not stated),x,x,-11%,x,x,15%
Cc1nn(-c2ccccc2)c(N2CCCC2)c1/C=N/NC(=O)c1cc(-c2ccccn2)nc2ccccc12,u,u,-1%,-5,-11,4µM*
CS(=O)(=O)N1CCC(Oc2ccccc2C(=O)NCCCc2cccnc2)CC1,9.3µM*,-11%,6%,1,-2,11%
CC(=O)Nc1ccc(NC(=O)C(=O)c2cn(CC(=O)N3CCCCC3)c3ccccc23)cc1,u,u,-12%,3,-3,-27%
O=C(NCCn1ccc2ccccc21)C1CCCCC1,-4%,-8%,0%,18*,24*,-1%
O=C(Nc1ccc(COc2ccccc2)cc1)Oc1ccccc1N1CCOCC1,67%,41%,-5%,17*,22,11%
